# Source: PubChem BioAssay AID1626 (SRMLSC, 2009)
# Out of some 220,000 compounds screened, about 2,000 (0.91%) were called active. Another 2% or so got no clear call; they are omitted. These entries were drawn from the full list. Results with a measured potency or affinity are listed apart. Values without a mark were called inactive. Cut-off read from the data, not from the text of the source: inconclusive = inhibition above about 80% without an active follow-up result; inactive = below that; test concentration not stated here.
# Test: M. tuberculosis H37Rv growth inhibitors, H37Rv strain (AID 1626);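 note: bacteria incubated seven days before Alamar blue readout; 0% = bacteria only wells and 100% = bacteria with antibiotic wells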
# Conditions: hits give high values, concentration not given here
row,Compound,inhibition [%]
1,O=C(Nc1ccc2nc(SCc3ccc(Cl)cc3)sc2c1)c1ccccc1C(=O)N1CCOCC1,4.76
2,CC(=O)Nc1ccc2nc(SCC(=O)N3CCOCC3)sc2c1,5.08
3,CCCn1c(=O)c(C(=O)NCc2ccc(OC)c(OC)c2)c(O)c2ccccc21,-0.33
4,Cc1ccc(-c2nc(NC(=O)c3cc(C(C)(C)C)nn3C)sc2C)cc1Cl,78.4
5,COc1ccc(-c2nc(NC(=O)c3nc4nccc(C)n4n3)sc2C)cc1,-7.46
6,C1CN(CC2CCN(c3nc4nonc4nc3N3CCSCC3)CC2)CCO1,-0.53
7,CCCCc1ccc(NC(=O)OC)cc1,58
8,CCCCc1ccc(NC(=O)CC(C)=O)cc1,77.5
9,CCCCc1ccc(NC(=O)N[C@@H](C)C(=O)O)cc1,0.78
10,CCCCc1ccc(NC(=O)CC(C)(C)C)cc1,5.76
11,CCN(CC)C(=O)C1=C(C)Nc2ncnn2C1c1cccnc1 (centres undefined),-0.97
12,Cc1nn2c(-c3ccccc3)ccnc2c1-c1ccccc1,-0.56
13,OCC1OC(n2nnc3ccccc32)C(O)C(O)C1O (centres undefined),-9.39
14,Cc1cc(NC(=O)CCl)on1,0.735
15,Cc1cc(NC(=O)CCl)no1,65
16,CSc1nc(=O)n2cc(C)ccc2n1,0.11
17,CCOC(=O)C(NC(C)=O)(Nc1ccc(S(=O)(=O)Nc2cc(C)nc(C)n2)cc1)C(F)(F)F (centres undefined),-6.92
18,O=C(Nc1ccccc1)c1ccc(CSc2ncccn2)cc1,3.69
19,Cc1ccc(NC(=O)c2ccc(CSc3ccccn3)cc2)cc1,14.1
20,CCOC(=O)C(=CNc1ccc(Oc2cncc(Cl)c2)nc1)C(=O)OCC,2.61
21,O=C(Nc1ccc(-n2nncc2-c2ccco2)cc1)c1ccc(F)cc1,0.33
22,Cc1onc(-c2ccccc2Cl)c1C(=O)Nc1ccc(-n2nncc2-c2ccco2)cc1,68
23,Cc1ccc(-c2nnn(CC(=O)N3CCCCC3)n2)o1,-0.84
24,CC(OC(=O)C1=COCCO1)C(=O)Nc1ccccc1C#N (centres undefined),-7.04
25,CCC(C)NC(=O)Nc1ccc(Br)cc1 (centres undefined),1.26
26,CC(C)(C)NC(=O)Nc1ccc(Br)cc1,-1.24
27,COc1ccc(C(=O)/C=C\c2ccc(NC(=O)c3cccs3)cc2)cc1,-0.27
28,COc1c(Cl)cc(Cl)cc1C(=O)Nc1ccc(NC(=O)c2cccs2)cc1,56.1
29,CC1SCC(=O)N(CC(=O)Nc2ccc3c(c2)OCCO3)C1=O (centres undefined),2.44
